AC50 and outcome data for six molecules are collected here from PubChem BioAssay (EPA / NIEHS).

In general, AC50 refers to the concentration at which the activity in the assay is half-maximal.

Records with an inconclusive call do not appear. Activity calls are given as the source filed them. Rule for the calls, unless noted: active = hit-call score of the fitted dose curve at least 0.9, where 1 is the maximum; inactive = score below 0.9.

Read-out in test [1]: Interleukin-8 (IL8), CXCL8 (gene 3576)
Briefly: BSK_3C_IL8: BioMAP Diversity Plus: 3C Assay for Interleukin-8 (IL8) Biomarker Activity (AID 2283020). To be noted: primary human endothelial cells (HUVEC); actives raise or lower the signal. The method, boiled down: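 Using DMSO-treated wells as the baseline, bidirectional curve fitting was applied to ELISA-measured IL-8 from human umbilical vein endothelial cultures sampled 24 h after compound addition.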

Read-out in test [2]: Monokine induced gamma interferon (MIG), CXCL9 (gene 4283)
Kind of test: BSK_3C_MIG: BioMAP Diversity Plus: 3C Assay for Monokine induced gamma interferon (MIG) Biomarker Activity (AID 2283021).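 For AC50: MIG protein level measured by immunoassay in the treated endothelial cultures.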 To be noted: primary human endothelial cells (HUVEC); actives raise or lower the signal. Put shortly:
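ELISA-measured MIG in dosed HUVEC 3C cultures at 24 h, analysed by bidirectional fitting with DMSO defining baseline activity.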

Test [3] deals with human Vitamin D Receptor (VDR), VDR (gene 7421) (UniProt P11473). Briefly: ATG_VDR_TRANS: Attagene TRANS-FACTORIAL HepG2 Assay for human Vitamin D Receptor (VDR) (AID 2283022; active = hit-call score of the fitted dose curve at least 0.9, where 1 is the maximum). Put shortly:
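HepG2 cells were transiently transfected with GAL4-UAS reporter units and a chimeric VDR-Gal4 construct, then dosed for 24 hours. Reporter mRNA was quantified by RT-PCR, fluorescent labeling, HpaI digestion and capillary electrophoresis; gain of signal analysed vs DMSO.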

Test [4] is described as follows: BSK_3C_SRB: Viability Assessment in the BioMAP Diversity Plus: 3C Assay (AID 2283023).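 Note: fitted both ways against DMSO so a hit may be signal rise or drop.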 To be noted: primary human endothelial cells (HUVEC). The method, boiled down:
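Human umbilical vein endothelial cells in the 3C system, treated 24 h. Total protein measured by 0.1% sulforhodamine B staining after 10% TCA fixation, read at 560 nm; bidirectional fit versus DMSO.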

Read-out in test [5]: Matrix Metallopeptidase 1 (MMP1), MMP1 (gene 4312)
Kind of test: BSK_BE3C_MMP1: BioMAP Diversity Plus: BE3C Assay for Matrix Metallopeptidase 1 (MMP1) Biomarker Activity (AID 2283024). The settings on record: primary human bronchial epithelial cells; actives raise or lower the signal. The method, boiled down: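 In this multiplexed primary-cell system, human bronchial epithelium received chemicals for 24 h before an ELISA for MMP1. Values reflect bidirectional fits normalised to the DMSO baseline.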

A short description of test [6]: BSK_3C_Vis: BioMAP Diversity Plus: 3C Assay for Morphology Visualization (AID 2283025).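 For AC50: light microscopy image of cell morphology used as background control.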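 Note: fitted both ways so gain or loss versus DMSO counts.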 The settings on record: primary human endothelial cells (HUVEC). Put shortly:
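Light-microscopy morphology readout, 24 h exposure, human primary umbilical vein endothelium; analysed relative to DMSO with bidirectional fitting.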

Read-out in test [7]: Pselectin, SELP (gene 6403)
Kind of test: BSK_4H_Pselectin: BioMAP Diversity Plus: 4H Assay for Pselectin Biomarker Activity (AID 2283026). To be noted: primary human endothelial cells (HUVEC); actives raise or lower the signal. The method, boiled down:
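Bidirectional fits against DMSO gave the endpoint. Cells: primary human umbilical vein endothelium, chemical-treated for 24 h before ELISA detection of P-selectin.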

A short description of test [8]: BSK_4H_SRB: Viability Assessment in the BioMAP Diversity Plus: 4H Assay (AID 2283027).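 For AC50: curves fitted both ways versus DMSO so AC50 may be loss or gain.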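 Note: cells exposed to compound for 24 h before staining.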 To be noted: primary human endothelial cells (HUVEC). Put shortly: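 Cytotoxicity readout: sulforhodamine B (0.1%) staining of total protein after 10% TCA fixation, measured at 560 nm in human umbilical vein endothelium at 24 h. DMSO set the baseline; fitting was bidirectional.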

Test [9] can be described thus: BSK_BE3C_SRB: Viability Assessment in the BioMAP Diversity Plus: BE3C Assay (AID 2283028).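 For AC50: fitted both ways so AC50 may mark signal gain or loss versus DMSO.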 The settings on record: primary human bronchial epithelial cells. Put shortly:
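Human bronchial epithelial primary cells in confluent culture, 24 h after chemical dosing; total protein by 0.1% SRB staining after 10% TCA fixation, read at 560 nm. Bidirectional fitting versus DMSO baseline.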

Read-out in test [10]: Thrombomodulin, THBD (gene 7056)
Kind of test: BSK_3C_Thrombomodulin: BioMAP Diversity Plus: 3C Assay for Thrombomodulin Biomarker Activity (AID 2283029). The settings on record: primary human endothelial cells (HUVEC); actives raise or lower the signal. The method, boiled down:
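In a multiplexed primary-cell system, human umbilical vein endothelium received chemical and was assayed 24 h later for thrombomodulin by ELISA. Parallel cultures were SRB-stained (0.1% SRB after 10% TCA fixation, read at 560 nm) to flag cytotoxicity.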

Read-out in test [11]: Urokinase-type plasminogen activator receptor (uPAR), PLAUR (gene 5329)
Kind of test: BSK_4H_uPAR: BioMAP Diversity Plus: 4H Assay for Urokinase-type plasminogen activator receptor (uPAR) Biomarker Activity (AID 2283030). The settings on record: primary human endothelial cells (HUVEC); actives raise or lower the signal. The method, boiled down:
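Human umbilical vein endothelial cells in the 4H system, 24 h after chemical dosing. Cell-surface uPAR measured by ELISA, fitted in both directions versus DMSO; cytotoxicity checked by SRB total protein in parallel cultures.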

Read-out in test [12]: Vascular endothelial growth factor receptor 2 (Homo sapiens) (UniProt P35968)
Briefly: BSK_4H_VEGFRII: BioMAP Diversity Plus: 4H Assay for Vascular endothelial growth factor receptor 2 (VEGFR2) Biomarker Activity (AID 2283031). The settings on record: primary human endothelial cells (HUVEC); actives raise or lower the signal. Put shortly:
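Primary human umbilical vein endothelial cells (4H system), 24 h exposure; cell-surface VEGFR2 measured by ELISA. Bidirectional fitting versus DMSO; cytotoxicity checked in parallel by SRB total-protein staining.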

Read-out in test [13]: Human Leukocyte Antigen - DR isotype (HLADR), HLA-DRA (gene 3122)
Kind of test: BSK_BE3C_HLADR: BioMAP Diversity Plus: BE3C Assay for Human Leukocyte Antigen - DR isotype (HLADR) Biomarker Activity (AID 2283032). To be noted: primary human bronchial epithelial cells; actives raise or lower the signal. The method, boiled down:
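BioMAP BE3C format: human bronchial epithelium, 24 h compound treatment, ELISA detection of HLA-DR, with bidirectional analysis relative to DMSO.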

Read-out in test [14]: Vascular cell adhesion molecule 1 (VCAM1), VCAM1 (gene 7412)
Kind of test: BSK_4H_VCAM1: BioMAP Diversity Plus: 4H Assay for Vascular cell adhesion molecule 1 (VCAM1) Biomarker Activity (AID 2283033).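 For outcome: cell-surface VCAM-1 protein measured by ELISA.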 The settings on record: primary human endothelial cells (HUVEC); actives raise or lower the signal. Put shortly: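 In this human endothelial (HUVEC) system, biomarker ELISA was run 24 h after compound addition, and total protein in parallel wells was assessed by SRB at 560 nm; DMSO served as negative control.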

Read-out in test [15]: Interferon-gamma inducible Protein 10 (IP10), CXCL10 (gene 3627)
Kind of test: BSK_BE3C_IP10: BioMAP Diversity Plus: BE3C Assay for Interferon-gamma inducible Protein 10 (IP10) Biomarker Activity (AID 2283034). To be noted: primary human bronchial epithelial cells; actives raise or lower the signal. Put shortly:
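BE3C cells (human bronchial epithelial, primary); 24 h exposure; ELISA for IP-10; DMSO-referenced bidirectional fit.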

Read-out in test [16]: Monokine induced gamma interferon (MIG), CXCL9 (gene 4283)
Briefly: BSK_BE3C_MIG: BioMAP Diversity Plus: BE3C Assay for Monokine induced gamma interferon (MIG) Biomarker Activity (AID 2283035). The settings on record: primary human bronchial epithelial cells; actives raise or lower the signal. The method, boiled down:
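hu bronchial epithelial 1° cells, 24 h cpd; MIG by ELISA; bidirectional fit, DMSO = baseline.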

Read-out in test [17]: Transforming growth factor beta 1 (TGFb1), TGFB1 (gene 7040)
Kind of test: BSK_BE3C_TGFb1: BioMAP Diversity Plus: BE3C Assay for Transforming growth factor beta 1 (TGFb1) Biomarker Activity (AID 2283036;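 for outcome: TGF-b1 protein level measured by ELISA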). The settings on record: primary human bronchial epithelial cells; actives raise or lower the signal. Put shortly: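 TGF-b1 measured via ELISA, 24 h after chemical dosing of human bronchial epithelial cells (BE3C). Overt cytotoxicity assessed in parallel by SRB (0.1%, TCA-fixed, 560 nm); analysis bidirectional relative to DMSO.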

Read-out in test [18]: urokinase plasminogen activator (uPA), PLAU (gene 5328)
Kind of test: BSK_BE3C_uPA: BioMAP Diversity Plus: BE3C Assay for urokinase plasminogen activator (uPA) Biomarker Activity (AID 2283038).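 For outcome: uPA protein level quantified by ELISA in cell cultures; uPA read one day after compound addition.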 The settings on record: primary human bronchial epithelial cells; actives raise or lower the signal. Put shortly: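 Primary human bronchial epithelial cells, uPA measured by ELISA 24 h after dosing. Bidirectional change relative to DMSO; cytotoxicity checked in parallel cultures by sulforhodamine B total-protein staining.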

Read-out in test [19]: Urokinase-type plasminogen activator receptor (uPAR), PLAUR (gene 5329)
Kind of test: BSK_BE3C_uPAR: BioMAP Diversity Plus: BE3C Assay for Urokinase-type plasminogen activator receptor (uPAR) Biomarker Activity (AID 2283039).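 For outcome: cells exposed to compound for one day before measurement.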 To be noted: primary human bronchial epithelial cells; actives raise or lower the signal. The method, boiled down:
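Chemically treated human bronchial epithelial cells (lung primary) are assayed for uPAR by ELISA after 24 h, with data fitted in both directions using DMSO as negative control.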

Read-out in test [20]: Plasminogen activator inhibitor-1 (PAI1), SERPINE1 (gene 5054)
Briefly: BSK_BE3C_PAI1: BioMAP Diversity Plus: BE3C Assay for Plasminogen activator inhibitor-1 (PAI1) Biomarker Activity (AID 2283037). To be noted: primary human bronchial epithelial cells; actives raise or lower the signal. Put shortly: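 In this multiplexed primary-cell system, bronchial epithelial cells receive test chemical and are sampled at 24 h. PAI-1 is read by ELISA, with DMSO serving as negative control for bidirectional fitting.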

human Vitamin D Receptor (VDR), VDR (gene 7421), sequence (P11473 whole entry, looked up, the tested form may be a part): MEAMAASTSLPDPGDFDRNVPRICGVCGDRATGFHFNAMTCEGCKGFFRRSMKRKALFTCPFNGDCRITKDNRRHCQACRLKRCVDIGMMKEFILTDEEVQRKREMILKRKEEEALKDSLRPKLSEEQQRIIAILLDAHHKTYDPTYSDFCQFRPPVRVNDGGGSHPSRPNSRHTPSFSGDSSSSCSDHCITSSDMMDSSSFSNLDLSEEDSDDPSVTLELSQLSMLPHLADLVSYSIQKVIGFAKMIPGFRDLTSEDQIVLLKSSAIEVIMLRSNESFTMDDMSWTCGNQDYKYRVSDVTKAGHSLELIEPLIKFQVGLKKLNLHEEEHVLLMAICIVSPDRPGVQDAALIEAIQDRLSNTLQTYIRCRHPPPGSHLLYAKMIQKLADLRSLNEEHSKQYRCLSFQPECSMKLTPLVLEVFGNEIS

Take `COP(=O)(OC)SCn1c(=O)oc2cc(Cl)cnc21`: the AC50 in [1] is 11.3 µM (active); in test [4], 20 µM (active); in [6] it was 39 µM (active); in test [7], 17.5 µM (active); in test [13], 22 µM (active); in test [15], 31.2 µM (active). For the same molecule, the outcome in test [2], in test [3], in test [5], in test [8], in [9] and in test [10] was inactive. In addition, the result in [11], in test [12], in test [14], in test [16], in test [17] and in test [18] was inactive. In [19], the outcome was inactive.

In the case of `CCc1cnc(C2=NC(C)(C(C)C)C(=O)N2)c(C(=O)O)c1` (stereo unspecified), the outcome in test [1], in test [2], in test [3], in test [4], in [5] and in test [6] was inactive. For the same molecule, the result in [7], in test [8], in [9], in [10], in test [11] and in test [12] was inactive. For the same molecule, the outcome in test [13], in [14], in [15], in [16], in test [17] and in [20] was inactive. Further, the outcome in [18] and in [19] was inactive.

Turning to `Nc1c(Cl)cc([N+](=O)[O-])cc1Cl`, the outcome in test [1], in test [2], in [3], in test [4], in [5] and in test [6] was inactive. Moreover, the result in test [7], in [8], in [9], in [10], in [11] and in [12] was inactive. In addition, the result in test [14], in [15], in test [16], in test [17], in [20] and in [18] was inactive. The result in test [19] was inactive. Further, the concentration at half-maximal activity (AC50) in [13] is 12.6 µM (active).

In the case of `COc1cc(OC)nc(Sc2cccc(Cl)c2C(=O)O)n1`, the outcome in test [1], in test [2], in test [3], in test [4], in test [5] and in [6] was inactive. In addition, the result in test [7], in [8], in test [9], in test [10], in [11] and in test [12] was inactive. Also, the result in test [13], in [14], in [15], in [16], in test [17] and in [18] was inactive. Moreover, the outcome in test [19] was inactive.

In the case of `CC[C@H](C)[C@H]1O[C@]2(C=C[C@@H]1C)C[C@@H]1C[C@@H](C/C=C(\C)[C@@H](O[C@H]3C[C@H](OC)[C@@H](O[C@H]4C[C@H](OC)[C@@H](NC)[C@H](C)O4)[C@H](C)O3)[C@@H](C)/C=C/C=C3\CO[C@@H]4[C@H](O)C(C)=C[C@@H](C(=O)O1)[C@]34O)O2`, the AC50 was 6.22 µM (active) in test [1]; 9.14 µM (active) in test [2]; 2.43 µM (active) in test [4]; 11.9 µM (active) in test [5]; 1.61 µM (active) in test [6]; 1.77 µM (active) in [7]. The AC50 was 5.17 µM (active) in [8]; 2.87 µM (active) in [9]; 1.88 µM (active) in [10]; 1.73 µM (active) in [11]; 3.98 µM (active) in [13]; 8.45 µM (active) in test [14]. Also, the AC50 is 7.15 µM (active) in test [15]; 8.8 µM (active) in test [16]; 9.47 µM (active) in test [17]; 10.9 µM (active) in test [18]; 5.78 µM (active) in test [19]. The molecule was classed as inactive in [3] and in test [12].

As to `CCCSP(=O)(OCC)Oc1ccc(Br)cc1Cl` (stereo unspecified), the outcome in test [1], in test [2], in test [3], in test [5], in test [6] and in [10] was inactive. The result in test [11], in [12], in test [16], in test [17], in test [18] and in [19] was inactive. Besides, the AC50 in [4] is 22.6 µM (active); in test [7] it was 32.3 µM (active); in test [8], 22.8 µM (active); in test [9] it was 15.4 µM (active); in test [13] it was 32.1 µM (active); in test [14], 29.8 µM (active). Further, the AC50 in test [15] was 29.1 µM (active).
